Compound in this assay: CN[C@@H]1C[C@H]2O[C@@](C)([C@@H]1OC)n1c3ccccc3c3c4c(c5c6ccccc6n2c5c31)C(=O)NC4 [staurosporine]
In words: log2 fold change of tryptic peptide abundance, ligand vs vehicle (limited proteolysis) (log2 ratio); higher = more trypsin-susceptible (destabilized). Conditions: ligand concentration: 20 uM; sample: mouse liver crude lysate; replicate design: treated separately.
UniProt P70697, sequence (P70697 whole entry): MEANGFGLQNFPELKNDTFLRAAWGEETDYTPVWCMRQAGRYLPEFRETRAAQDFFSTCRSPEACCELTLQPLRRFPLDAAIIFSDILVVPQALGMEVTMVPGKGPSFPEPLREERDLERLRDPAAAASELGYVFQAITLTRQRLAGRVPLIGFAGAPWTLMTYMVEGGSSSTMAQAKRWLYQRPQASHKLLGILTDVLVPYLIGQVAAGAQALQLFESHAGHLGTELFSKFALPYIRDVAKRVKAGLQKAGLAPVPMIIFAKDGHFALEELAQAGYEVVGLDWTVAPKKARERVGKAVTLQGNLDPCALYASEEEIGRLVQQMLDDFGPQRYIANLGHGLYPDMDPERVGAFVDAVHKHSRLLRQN
UniProt P31750, sequence (P31750 whole entry): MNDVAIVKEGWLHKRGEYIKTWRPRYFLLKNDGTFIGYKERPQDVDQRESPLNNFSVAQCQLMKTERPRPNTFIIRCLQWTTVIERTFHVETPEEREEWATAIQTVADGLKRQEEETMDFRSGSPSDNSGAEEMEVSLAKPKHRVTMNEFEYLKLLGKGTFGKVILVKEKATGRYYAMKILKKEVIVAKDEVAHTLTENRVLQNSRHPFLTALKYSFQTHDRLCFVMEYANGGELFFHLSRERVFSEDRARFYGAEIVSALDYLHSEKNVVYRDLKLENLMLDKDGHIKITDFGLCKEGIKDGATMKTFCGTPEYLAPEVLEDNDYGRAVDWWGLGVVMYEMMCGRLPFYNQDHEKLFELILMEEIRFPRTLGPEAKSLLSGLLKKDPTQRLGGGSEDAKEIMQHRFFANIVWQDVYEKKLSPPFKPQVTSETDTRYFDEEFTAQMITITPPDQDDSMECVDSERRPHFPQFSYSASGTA
UniProt Q64261, sequence (Q64261 whole entry): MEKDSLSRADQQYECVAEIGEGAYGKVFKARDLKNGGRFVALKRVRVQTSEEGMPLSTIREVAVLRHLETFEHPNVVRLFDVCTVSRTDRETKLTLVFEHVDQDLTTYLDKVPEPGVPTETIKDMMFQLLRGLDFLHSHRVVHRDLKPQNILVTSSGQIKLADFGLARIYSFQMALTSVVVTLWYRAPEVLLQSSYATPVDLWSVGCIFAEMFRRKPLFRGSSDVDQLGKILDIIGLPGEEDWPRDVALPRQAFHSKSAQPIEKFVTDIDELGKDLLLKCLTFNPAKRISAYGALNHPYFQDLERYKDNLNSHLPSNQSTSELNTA
UniProt O88351, sequence (O88351 whole entry): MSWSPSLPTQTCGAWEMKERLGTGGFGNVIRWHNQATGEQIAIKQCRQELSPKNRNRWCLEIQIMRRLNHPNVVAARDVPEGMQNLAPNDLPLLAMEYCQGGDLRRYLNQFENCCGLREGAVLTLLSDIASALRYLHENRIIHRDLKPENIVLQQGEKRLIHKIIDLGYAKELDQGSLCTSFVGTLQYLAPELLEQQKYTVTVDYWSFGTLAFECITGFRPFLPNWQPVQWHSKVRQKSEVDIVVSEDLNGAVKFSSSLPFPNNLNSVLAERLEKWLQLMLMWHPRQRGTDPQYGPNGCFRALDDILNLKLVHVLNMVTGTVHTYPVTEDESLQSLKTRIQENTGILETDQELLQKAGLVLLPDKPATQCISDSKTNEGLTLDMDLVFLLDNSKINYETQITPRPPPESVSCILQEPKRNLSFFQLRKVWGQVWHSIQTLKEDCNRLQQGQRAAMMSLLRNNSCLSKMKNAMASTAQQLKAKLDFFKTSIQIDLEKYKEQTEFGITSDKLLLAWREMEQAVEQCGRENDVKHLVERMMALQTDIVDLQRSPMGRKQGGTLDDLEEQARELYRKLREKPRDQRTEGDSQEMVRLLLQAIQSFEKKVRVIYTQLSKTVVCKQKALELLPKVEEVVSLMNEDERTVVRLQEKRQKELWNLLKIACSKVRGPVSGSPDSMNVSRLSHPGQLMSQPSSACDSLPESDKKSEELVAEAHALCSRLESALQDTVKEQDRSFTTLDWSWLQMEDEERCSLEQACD
Take “UniProt P31750 (peptide sequence: HPFLTALK, peptide start residue: 209)”: the log2 fold change is -1.6.

In the case of “UniProt P70697 (peptide sequence: FALPYIR, peptide start residue: 232)”, the log2 fold change was determined as 0.384.

For “UniProt Q64261 (peptide sequence: ISAYGALNHPYFQDLER, peptide start residue: 289)”, the log2 fold change came out at 0.478.

As to “UniProt O88351 (peptide sequence: DLKPENIVLQQGEKR, peptide start residue: 145)”, the log2 fold change is -0.744.

Values taken from the supplement of paper PMC12819154, “High-throughput peptide-centric local stability assay extends protein–ligand identification to membrane proteins, tissues and bacteria” (Nature Structural & Molecular Biology, 2025).
